This is part of a sample that, as a whole, favours compounds with a hit. Of some 83,000 tested, about 20% had one in any assay.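 Compound tested at a single concentration for 48 hours in 96-well plates; a percent growth value below 10 was scored as active.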 Values without a mark were called inactive. Calls of active or inactive are those of the source.

In the assay the test system is KM12 colon. Kind of assay: NCI-60 one-dose screen, 48 h (100 = growth as untreated, 0 = no growth, -100 = all killed). Conditions: 10 µM unless noted. The method, then: Growth inhibition of the KM12 human tumor cell line is measured as a screen for anti-cancer activity. Cells are grown in 96 well plates and exposed to the test compound for 48 hours. Compounds are tested at a single concentration, which is 10^-5 M for most compounds. The reported endpoint is percent growth (GI% or GIPRCNT), where numbers from 0 - 100% represent growth inhibition, and numbers from -100% - 0 represent cell death. For example, a value of 40 represents 60% growth inhibition. A value of 0 means no net growth occurred over the course of the experiment. A value of -40 indicates 40% of cells at the beginning of the experiment died by the end of the experiment. A value of -100 means all cells are dead at the end of the experiment.
NCI-60 Human Tumor Cell Lines Screen was performed using the standard one-dose NCI protocol, which is described in more detail at https://dtp.cancer.gov/discovery_development/nci-60/default.htm.
Compounds with GIPRCNT values below 10 were considered active. Activity score was based on GIPRCNT using the following formula: […]
Score is 0 for GIPRCNT values of 100 or above, 50 for GIPRCNT values of 0, and 100 for GIPRCNT values of -100.
Turning to `O=CN1N=C(c2cccc(Nc3ccnc4cc(Cl)ccc34)c2)CC1c1ccccc1` (stereo not given), the growth was 19.7%.
For `CN(/C(N)=N/N=C/c1c2ccccc2cc2ccccc12)C1CCCCC1` the value was 59.6%; for `CCOC(=O)c1ccc(NC(=O)c2nc(-c3cc(OC)c(OC)c(OC)c3)n(-c3ccc(Cl)cc3)n2)cc1`, 94%; for `CC(C)=CCC[C@](C)(O)[C@H]1CC[C@]2(C)[C@@H]1CC[C@@H]1[C@@]3(C)C/C(=C/c4ccco4)C(=O)C(C)(C)[C@@H]3CC[C@]12C`, 106%.
For `COc1ccc(-c2cc(-c3cccnc3)nc3sc4c(=O)[nH]c(-c5ccc(Cl)cc5)nc4c23)cc1OC` the value was 99%; for `NNc1nc(-c2cccnc2)nc2c1sc(=S)n2-c1ccccc1`, 102%; for `Nc1nc2ccccc2c2c(=O)c3cccc(Cl)c3sc12`, 89.8%.
As to `COc1cc2ncnc(Nc3ccc(F)c(Cl)c3)c2cc1OCC(=O)N1CCN(c2ccccc2)CC1`, the growth was 102%.
As to `c1ccc(Cn2cc3c(c2)-c2oncc2CC3)cc1`, the growth was 13.6%.
For `CC(=O)c1c(C)nc2ccccc2c1/C=C/c1ccc(F)cc1` the value was 90.7%; for `CCOC(=O)C1=C(c2ccccc2)N=C2SC=C(c3ccc(Cl)cc3)N2C1c1ccc(Br)cc1` (stereo not given), 78.1%.
Consider `Clc1ccc2c(NC3CCC(N4CCOCC4)CC3)ccnc2c1` (stereo not given), for which the growth is 96.4%.
Take `Cc1nc2sc(C(=O)Nc3cccc(Br)c3)c(N)c2cc1C(O)c1ccccc1` (stereo not given): the growth was 22.8%.
Next, `Nc1nc2ccccc2c2c1S(=O)(=O)c1ccc(Cl)cc1C2=O`: 18.4%; `C1CN(SSN2CCOCC2)CCO1`: 2.07% [100 µM] (active).
For `COc1ccc(C/C(C)=C(/c2ccc(OCCN(C)C)cc2)c2ccc(OC(=O)NCc3ccccc3)cc2)cc1` the value was 72.6%.
As for `CCOC(=O)c1c(NC(=O)c2cccc(C(F)(F)F)c2)sc2c(CN(C)C)c(O)ccc12`, the growth was 79.4%.
For the compound `O=C(/C=C/c1ccco1)Nc1ncc(Cc2cccc(C(F)(F)F)c2)s1`, the growth was 4.7% (active).
`CN1CCc2nc3sc(C(N)=O)c(N)c3c(-c3cccs3)c2C1`: the growth is 6.55% (active).
Next, `Cc1c[n+](Cc2ccc3ccccc3c2)cn1Cc1ccc2ccccc2c1`: -44.7% (active); `CC(C)(C)CC(C)(C)NC(=O)Nc1ncccc1OCc1ccccc1`: 94.5%; `C1CCC([PH+](C2CCCCC2)C2CCCCC2[PH+](C2CCCCC2)C2CCCCC2)CC1.[Au].[CH-]1CCCCC1C1CCCC[N-]1` (stereo not given): -85.2% (active).
For `COc1cc(OC)c(/C=C/C(=O)c2c(OC)cccc2OC)c(OC)c1` the value was 8.59% (active); for `C=C(C)[C@@H]1CCC[C@]2(COS(=O)(=O)c3ccc(C)cc3)CC[C@]3(C)[C@@H](CC[C@@H]4[C@@]5(C)CCCNC(C)(C)[C@@H]5CC[C@]43C)[C@@H]12`, -25.2% (active).
Consider `O=C(CSc1oc(-c2ccccc2)nc1S(=O)(=O)c1ccccc1)Nc1ccc(F)cc1`, for which the growth is 86.6%.
For `O=C1/C(=C/c2cn(-c3ccccc3)nc2-c2ccccc2)SC(=S)N1C1CCCCC1` the value was 102%; for `Cn1cc(C(=O)c2nc(-c3c[nH]c4ccccc34)no2)c2cc(F)ccc21`, 26.7%.
Next, `CC/C=C\C[C@H](O)C/C=C1/C(=O)C=C[C@@H]1C/C=C\CCCC(=O)N(C)C`: -51.3% (active); `CCC(=C(c1ccc(OCCN2CCCCC2)cc1)c1ccc(OCCN2CCCCC2)cc1)c1ccc(Cl)cc1`: -84% (active); `CCSc1oc(-c2ccccc2)nc1[P+](c1ccccc1)(c1ccccc1)c1ccccc1`: -16.2% (active).
Next, `COc1ccc(/C=N/NC(=O)c2ccc(-n3cc(-c4ccccc4)nn3)cc2)cc1OC`: 104%; `Cn1ccnc1C(=O)/C=C/c1ccc(C(=O)Nc2ccc(Cl)cc2)cc1`: -49.8% (active).
For `Nc1nc2ccc(-c3nc4ccc5[nH]ncc5c4c4c3CCCC4)cc2s1`, the growth was 101%.
For `Nc1nc(N)c(-c2ccc(Cl)c(Cl)c2)c(CBr)n1` the value was 88.7%; for `COc1ccc(C(=O)/C=C/c2c(C(F)(F)F)nc3ccccn23)cc1OC`, 3.34% (active).
For `O=C(Nc1nc(-c2ccc(Cl)cc2)nc2c1sc(=S)n2-c1ccccc1)C(F)(F)F` the value was 32.8%.
Next, `Cc1c(O)cc(-c2cnc(Nc3ccccc3)s2)c(O)c1C`: 95.9%; `COc1cc(/C=C2/C=C(c3ccccc3)N(CCc3ccc(S(N)(=O)=O)cc3)C2=O)cc(OC)c1OC`: 105%; `COc1ccc2[nH]c(C(=O)N3CCN(C(=O)OCc4ccc5c(Cl)cc(Cl)c(O)c5n4)CC3)cc2c1`: -62.3% (active).
With `CCOc1ccc(NC(=O)CSc2oc(-c3ccccc3)nc2S(=O)(=O)c2ccc(C)cc2)cc1`, the growth was 65.4%.

For the origin of these results see PubChem BioAssay (NCI).
